Data as given in PubChem BioAssay AID1159580 (chemical genetic matrix, 2015).
“And” between values parts separate entries of the source, which are not always exact repeats. Identical values can stand only once. Out of some 5,500 compounds screened, about 2,000 (36%) were called active. Not shown: some 18% with an inconclusive outcome. Rule as the data show it: active = normalized growth mostly below about 0.91 (no sharp cut-off); inconclusive = no clear call, values can overlap the other calls; inactive = mostly above about 0.92. The list shows a part of the results.

Test: chemical genetic growth profiling, strain panel (AID 1159580);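 also: tested at 20 µM; growth read once vehicle control cultures reached saturation at 30 °C; 1 = growth at the plate median or of vehicle wells; lower values mean less growth of the strain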
Details: growth OD

Measured: normalized growth

CC1OC1P(=O)(O)O (stereo unspecified)
inactive: S. cerevisiae deletion strains, locus YKL009W, strain mrt4, stronger effect = lower value 0.991 | S. cerevisiae deletion strains, locus YKL068W, stronger effect = lower value 0.988 | S. cerevisiae deletion strains, locus YKL085W, strain MDH1 (second series), stronger effect = lower value 0.978 | S. cerevisiae deletion strains, locus YKL085W, strain MDH1, stronger effect = lower value 0.978 | S. cerevisiae deletion strains, locus YKL160W, strain elf1, stronger effect = lower value 0.971 | S. cerevisiae deletion strains, locus YKL190W, strain CNB1, stronger effect = lower value 1 | S. cerevisiae deletion strains, locus YKR001C, strain vps1, stronger effect = lower value 0.992 | S. cerevisiae deletion strains, locus YKR026C, strain gcn3, stronger effect = lower value 1 | S. cerevisiae deletion strains, locus YKR091W, strain srl3, stronger effect = lower value 0.988 | S. cerevisiae deletion strains, locus YLL001W, strain dnm1, stronger effect = lower value 0.982 | S. cerevisiae deletion strains, locus YLL026W, stronger effect = lower value 0.985 | S. cerevisiae deletion strains, locus YLL041C, strain sdh2, stronger effect = lower value 0.999 | S. cerevisiae deletion strains, locus YLR027C, strain aat2, stronger effect = lower value 0.975 | S. cerevisiae deletion strains, locus YLR039C, strain RIC1, stronger effect = lower value 0.991 | S. cerevisiae deletion strains, locus YLR058C, strain SHM2, stronger effect = lower value 0.996 | S. cerevisiae deletion strains, locus YLR102C, strain apc9, stronger effect = lower value 0.99 | S. cerevisiae deletion strains, locus YLR221C, strain rsa3, stronger effect = lower value 0.974 | S. cerevisiae deletion strains, locus YLR258W, strain gsy2, stronger effect = lower value 0.979 | S. cerevisiae deletion strains, locus YLR262C, strain YPT6 (second series), stronger effect = lower value 0.987 | S. cerevisiae deletion strains, locus YLR262C, strain YPT6, stronger effect = lower value 0.956 | S. cerevisiae deletion strains, locus YLR268W, strain sec22, stronger effect = lower value 0.986 | S. cerevisiae deletion strains, locus YLR320W, strain mms22, stronger effect = lower value 0.958 | S. cerevisiae deletion strains, locus YLR330W, strain CHS5, stronger effect = lower value 0.992 | S. cerevisiae deletion strains, locus YLR342W, strain FKS1 (second series), stronger effect = lower value 0.963 | S. cerevisiae deletion strains, locus YLR342W, strain FKS1, stronger effect = lower value 0.983 | S. cerevisiae deletion strains, locus YLR357W, strain rsc2, stronger effect = lower value 0.954 | S. cerevisiae deletion strains, locus YLR370C, strain arc18, stronger effect = lower value 0.999 | S. cerevisiae deletion strains, locus YLR371W, strain rom2, stronger effect = lower value 0.977 | S. cerevisiae deletion strains, locus YLR384C, strain iki3, stronger effect = lower value 0.995 | S. cerevisiae deletion strains, locus YLR418C, strain cdc73, stronger effect = lower value 0.963 | S. cerevisiae deletion strains, locus YML016C, strain PPZ1, stronger effect = lower value 0.99 | S. cerevisiae deletion strains, locus YML032C, strain rad52, stronger effect = lower value 0.997 | S. cerevisiae deletion strains, locus YML120C, strain ndi1, stronger effect = lower value 0.998 | S. cerevisiae deletion strains, locus YML124C, strain tub3, stronger effect = lower value 0.992 | S. cerevisiae deletion strains, locus YMR058W, strain fet3, stronger effect = lower value 0.998 | S. cerevisiae deletion strains, locus YMR078C, strain ctf18, stronger effect = lower value 0.982 | S. cerevisiae deletion strains, locus YMR125W, strain sto1, stronger effect = lower value 1.01 | S. cerevisiae deletion strains, locus YMR129W, stronger effect = lower value 1.01 | S. cerevisiae deletion strains, locus YMR205C, strain PFK2, stronger effect = lower value 0.962 | S. cerevisiae deletion strains, locus YMR223W, strain ubp8, stronger effect = lower value 0.971 | S. cerevisiae deletion strains, locus YMR231W, strain pep5, stronger effect = lower value 0.991 | S. cerevisiae deletion strains, locus YMR263W, strain SAP30, stronger effect = lower value 1.01 and 1 | S. cerevisiae deletion strains, locus YMR307W, strain GAS1, stronger effect = lower value 0.94 | S. cerevisiae deletion strains, locus YNL067W, strain RPL9B, stronger effect = lower value 1.03 | S. cerevisiae deletion strains, locus YNL071W, strain lat1, stronger effect = lower value 1 | S. cerevisiae deletion strains, locus YNL128W, strain TEP1, stronger effect = lower value 0.986 | S. cerevisiae deletion strains, locus YNL153C, strain GIM3, stronger effect = lower value 1.15 | S. cerevisiae deletion strains, locus YNL175C, strain NOP13, stronger effect = lower value 0.984 | S. cerevisiae deletion strains, locus YNL197C, strain WHI3, stronger effect = lower value 0.988 | S. cerevisiae deletion strains, locus YNL209W, strain ssb2, stronger effect = lower value 0.981 | S. cerevisiae deletion strains, locus YNL224C, strain SQS1, stronger effect = lower value 0.983 | S. cerevisiae deletion strains, locus YNL233W, strain BNI4, stronger effect = lower value 1 | S. cerevisiae deletion strains, locus YNL248C, strain rpa49, stronger effect = lower value 1.03 | S. cerevisiae deletion strains, locus YNL250W, strain rad50, stronger effect = lower value 0.952 | S. cerevisiae deletion strains, locus YNL271C, strain bni1, stronger effect = lower value 0.993 | S. cerevisiae deletion strains, locus YNL298W, strain CLA4, stronger effect = lower value 0.994 | S. cerevisiae deletion strains, locus YNL307C, strain MCK1, stronger effect = lower value 0.98 | S. cerevisiae deletion strains, locus YNL322C, strain KRE1 (second series), stronger effect = lower value 0.967 | S. cerevisiae deletion strains, locus YNL322C, strain KRE1, stronger effect = lower value 0.996 and 0.98 | S. cerevisiae deletion strains, locus YNR049C, strain mso1, stronger effect = lower value 1 | S. cerevisiae deletion strains, locus YNR052C, strain pop2, stronger effect = lower value 0.978 | S. cerevisiae deletion strains, locus YOL006C, strain TOP1, stronger effect = lower value 1.02 | S. cerevisiae deletion strains, locus YOL012C, strain htz1 1.02 | S. cerevisiae deletion strains, locus YOL147C, strain pex11, stronger effect = lower value 0.98 | S. cerevisiae deletion strains, locus YOR001W, strain rrp6, stronger effect = lower value 0.971 | S. cerevisiae deletion strains, locus YOR061W, strain CKA2, stronger effect = lower value 0.987 | S. cerevisiae deletion strains, locus YOR069W, strain VPS5, stronger effect = lower value 0.992 | S. cerevisiae deletion strains, locus YOR070C, strain gyp1, stronger effect = lower value 0.981 | S. cerevisiae deletion strains, locus YOR080W, strain dia2, stronger effect = lower value 1 | S. cerevisiae deletion strains, locus YOR083W, strain WHI5 (second series), stronger effect = lower value 0.997 | S. cerevisiae deletion strains, locus YOR083W, strain WHI5, stronger effect = lower value 0.95 | S. cerevisiae deletion strains, locus YOR106W, strain vam3, stronger effect = lower value 0.986 | S. cerevisiae deletion strains, locus YOR136W, strain idh2, stronger effect = lower value 0.994 | S. cerevisiae deletion strains, locus YOR144C, strain elg1, stronger effect = lower value 0.989 | S. cerevisiae deletion strains, locus YOR184W, strain ser1, stronger effect = lower value 0.972 | S. cerevisiae deletion strains, locus YOR265W, strain rbl2, stronger effect = lower value 0.977 | S. cerevisiae deletion strains, locus YOR270C, strain vph1, stronger effect = lower value 1.07 | S. cerevisiae deletion strains, locus YOR290C, strain snf2, stronger effect = lower value 0.992 | S. cerevisiae deletion strains, locus YOR316C, strain cot1, stronger effect = lower value 0.993 | S. cerevisiae deletion strains, locus YPL051W, strain arl3, stronger effect = lower value 0.977 | S. cerevisiae deletion strains, locus YPL055C, strain LGE1, stronger effect = lower value 1.06 | S. cerevisiae deletion strains, locus YPL078C, strain atp4, stronger effect = lower value 0.993 | S. cerevisiae deletion strains, locus YPL106C, strain sse1, stronger effect = lower value 0.959 | S. cerevisiae deletion strains, locus YPL240C, strain hsp82, stronger effect = lower value 0.997 | S. cerevisiae deletion strains, locus YPL241C, strain CIN2, stronger effect = lower value 0.996 | S. cerevisiae deletion strains, locus YPR119W, strain clb2, stronger effect = lower value 0.99 | S. cerevisiae deletion strains, locus YPR141C, strain kar3, stronger effect = lower value 0.985 | S. cerevisiae deletion strains, locus YPR163C, strain tif3, stronger effect = lower value 0.979 | S. cerevisiae deletion strains, locus YPR167C, strain met16, stronger effect = lower value 0.987 | S. cerevisiae deletion strains, strain wtn01, stronger effect = lower value 0.967 | S. cerevisiae strains, strain wild type, stronger effect = lower value 1
